# From the supplement of paper PMC8728848
# Many of the other results were omitted from the sample, so the strongest signals are more common in it than they were.
# Key:
# Test in all cases: glycan array binding signal (z-score within array); higher = stronger binding
# Conditions in all cases: glycan notation: IUPAC condensed, linker removed
# [1] = target: GalNAc(b1-4)GlcNAc(b1-2)Man(a1-3)[GalNAc(b1-4)GlcNAc(b1-2)Man(a1-6)]Man(b1-4)GlcNAc(b1-4)GlcNAc
# How it was run: (§1)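 Columns mapping to the same glycan were averaged after glycan names were converted to IUPAC-condensed notation. The data come from 3228 arrays in the Consortium for Functional Glycomics database, limited to those with an available protein sequence. Binding is reported as a within-array Z-score averaged across arrays of one protein sequence and across linkers.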
# [2] = target: GalNAc3S(b1-4)GlcNAc
# How it was run: as §1
# [3] = target: GlcNAc(b1-2)Man(a1-3)[GlcNAc(b1-2)Man(a1-6)]Man(b1-4)GlcNAc(b1-4)GlcNAc
# How it was run: as §1
# [4] = target: GlcNAc(b1-3)Gal(b1-4)GlcNAc(b1-3)Gal(b1-4)GlcNAc(b1-3)Gal(b1-4)GlcNAc(b1-2)Man(a1-3)[GlcNAc(b1-3)Gal(b1-4)GlcNAc(b1-3)Gal(b1-4)GlcNAc(b1-3)Gal(b1-4)GlcNAc(b1-2)Man(a1-6)]Man(b1-4)GlcNAc(b1-4)GlcNAc
# How it was run: as §1
# [5] = target: GlcNAc(b1-3)[GlcNAc(b1-6)]GalNAc
# How it was run: as §1
# [6] = target: GlcNAc(b1-4)GlcNAc(b1-4)GlcNAc(b1-4)GlcNAc(b1-4)GlcNAc
# How it was run: as §1
# [7] = target: Man(a1-2)Man(a1-3)[Man(a1-2)Man(a1-6)]Man
# How it was run: as §1
# [8] = target: Man(a1-2)Man(a1-3)[Man(a1-6)]Man(a1-6)[Man(a1-2)Man(a1-3)]Man(b1-4)GlcNAc(b1-4)GlcNAc
# How it was run: as §1
# [9] = target: Neu5Ac(a2-3)Gal(b1-4)GlcNAc(b1-2)Man(a1-3)[GlcNAc(b1-4)][Neu5Ac(a2-3)Gal(b1-4)GlcNAc(b1-2)Man(a1-6)]Man(b1-4)GlcNAc(b1-4)GlcNAc
# How it was run: as §1
# [10] = target: Neu5Ac(a2-3)Gal(b1-4)GlcNAc(b1-2)Man(a1-3)[Neu5Ac(a2-6)Gal(b1-4)GlcNAc(b1-2)Man(a1-6)]Man(b1-4)GlcNAc(b1-4)GlcNAc
# How it was run: as §1
# [11] = target: Neu5Ac(a2-3)Gal(b1-4)GlcNAc(b1-3)[Neu5Ac(a2-3)Gal(b1-4)GlcNAc(b1-6)]GalNAc
# How it was run: as §1
# [12] = target: Neu5Ac(a2-3)Gal(b1-4)[Fuc(a1-3)]GlcNAc(b1-3)Gal(b1-4)GlcNAc
# How it was run: as §1
# [13] = target: Neu5Ac(a2-6)Gal(b1-4)Glc
# How it was run: as §1
# [14] = target: Neu5Ac(a2-6)GalNAc(b1-4)GlcNAc6S
# How it was run: as §1
# [15] = target: Neu5Ac(a2-8)Neu5Ac(a2-8)Neu5Ac(a2-3)Gal(b1-4)Glc
# How it was run: as §1
# [16] = target: Neu5Ac(a2-8)Neu5Gc(a2-3)Gal(b1-4)GlcNAc
# How it was run: as §1
# [17] = target: Neu5Gc(a2-8)Neu5Ac(a2-3)Gal(b1-4)GlcNAc
# How it was run: as §1
# [18] = target: Neu5Gc(a2-8)Neu5Gc(a2-3)Gal(b1-4)GlcNAc(b1-3)Gal(b1-4)GlcNAc
# How it was run: as §1
# [19] = target: Fuc(a1-2)Gal(b1-3)GlcNAc(b1-2)Man(a1-3)[Fuc(a1-2)Gal(b1-3)GlcNAc(b1-2)Man(a1-6)]Man(b1-4)GlcNAc(b1-4)GlcNAc
# How it was run: as §1
# [20] = target: Fuc(a1-2)Gal(b1-4)GlcNAc
# How it was run: as §1
# [21] = target: Fuc(a1-2)Gal(b1-4)GlcNAc(b1-2)[Fuc(a1-2)Gal(b1-4)GlcNAc(b1-4)]Man(a1-3)[Fuc(a1-2)Gal(b1-4)GlcNAc(b1-2)Man(a1-6)]Man(b1-4)GlcNAc(b1-4)GlcNAc
# How it was run: as §1
# [22] = target: Fuc(a1-2)Gal(b1-4)GlcNAc(b1-3)Gal(b1-4)GlcNAc
# How it was run: as §1
# [23] = target: Fuc(a1-2)Gal(b1-4)[Fuc(a1-3)]GlcNAc
# How it was run: as §1
# [24] = target: Fuc(a1-2)[Gal(a1-3)]Gal(b1-3)GlcNAc(b1-3)GalNAc
# How it was run: as §1
# [25] = target: Fuc(a1-2)[Gal(a1-3)]Gal(b1-4)GlcNAc(b1-3)[Fuc(a1-2)[Gal(a1-3)]Gal(b1-4)GlcNAc(b1-6)]GalNAc
# How it was run: as §1
# [26] = target: Fuc(a1-2)[Gal(a1-3)]Gal(b1-4)[Fuc(a1-3)]GlcNAc(b1-3)GalNAc
# How it was run: as §1
# [27] = target: Fuc(a1-2)[GalNAc(a1-3)]Gal(b1-3)GlcNAc
# How it was run: as §1
# [28] = target: Fuc(a1-2)[GalNAc(a1-3)]Gal(b1-4)GlcNAc(b1-3)Gal(b1-4)GlcNAc
# How it was run: as §1
# [29] = target: Fuc(b1-3)GlcNAc
# How it was run: as §1
# [30] = target: Gal(a1-3)Gal(b1-4)GlcNAc(b1-2)Man(a1-3)[Gal(a1-3)Gal(b1-4)GlcNAc(b1-2)Man(a1-6)]Man(b1-4)GlcNAc(b1-4)GlcNAc
# How it was run: as §1
# [31] = target: Gal(b1-2)Gal
# How it was run: as §1
# [32] = target: Gal(b1-3)Gal(b1-4)GlcNAc
# How it was run: as §1
# [33] = target: Gal(b1-3)Gal(b1-4)GlcNAc(b1-2)Man(a1-3)[Gal(b1-3)Gal(b1-4)GlcNAc(b1-2)Man(a1-6)]Man(b1-4)GlcNAc(b1-4)GlcNAc
# How it was run: as §1
# [34] = target: Gal(b1-3)GlcNAc
# How it was run: as §1
# [35] = target: Gal(b1-3)GlcNAc(b1-3)GalNAc
# How it was run: as §1
# [36] = target: Gal(b1-3)GlcNAc6S
# How it was run: as §1
# [37] = target: Gal(b1-3)[Neu5Ac(a2-6)]GalNAc
# How it was run: as §1
# [38] = target: Gal(b1-4)GalNAc(b1-3)[Fuc(a1-2)]Gal(b1-4)GlcNAc
# How it was run: as §1
# [39] = target: Gal(b1-4)GlcNAc(b1-2)Man(a1-6)Man(b1-4)GlcNAc(b1-4)GlcNAc
# How it was run: as §1
# [40] = target: Gal(b1-4)GlcNAc(b1-2)Man(a1-6)[GlcNAc(b1-2)Man(a1-3)]Man(b1-4)GlcNAc(b1-4)GlcNAc
# How it was run: as §1
# [41] = target: Gal(b1-4)GlcNAc(b1-3)Gal(b1-4)Glc
# How it was run: as §1
# [42] = target: Gal(b1-4)GlcNAc(b1-3)Gal(b1-4)GlcNAc(b1-3)Gal(b1-4)GlcNAc(b1-3)Gal(b1-4)GlcNAc(b1-2)Man(a1-3)[Gal(b1-4)GlcNAc(b1-3)Gal(b1-4)GlcNAc(b1-3)Gal(b1-4)GlcNAc(b1-3)Gal(b1-4)GlcNAc(b1-2)Man(a1-6)]Man(b1-4)GlcNAc(b1-4)[Fuc(a1-6)]GlcNAc
# How it was run: as §1
# [43] = target: Gal(b1-4)GlcNAc(b1-3)Gal(b1-4)GlcNAc(b1-3)Gal(b1-4)GlcNAc(b1-3)Gal(b1-4)GlcNAc(b1-3)Gal(b1-4)GlcNAc(b1-3)Gal(b1-4)GlcNAc(b1-2)Man(a1-3)[Gal(b1-4)GlcNAc(b1-3)Gal(b1-4)GlcNAc(b1-3)Gal(b1-4)GlcNAc(b1-3)Gal(b1-4)GlcNAc(b1-3)Gal(b1-4)GlcNAc(b1-3)Gal(b1-4)GlcNAc(b1-2)Man(a1-6)]Man(b1-4)GlcNAc(b1-4)GlcNAc
# How it was run: as §1
# [44] = target: Gal(b1-4)GlcNAc(b1-3)Gal(b1-4)GlcNAc(b1-3)GalNAc
# How it was run: as §1
# [45] = target: Gal(b1-4)GlcNAc(b1-3)Gal(b1-4)GlcNAc(b1-3)[Gal(b1-4)GlcNAc(b1-3)Gal(b1-4)GlcNAc(b1-6)]GalNAc
# How it was run: as §1
# [46] = target: Gal(b1-4)GlcNAc(b1-3)[Gal(b1-4)GlcNAc(b1-6)]GalNAc
# How it was run: as §1
# [47] = target: Gal(b1-4)GlcNAc6P
# How it was run: as §1
# [48] = target: Gal3S(b1-3)GalNAc
# How it was run: as §1
binder,measurement,setting,value
PX14375l-pdi-526-25-526 (Parabacteroides distasonis) (protein) DEEPKSTLTDVAYYKTQSQMESNVNYLYRTGAIGSYVDFGSAYIGPFASIQEELTGYFSNSYEGQEIVCRYTRELTRQQNTMQLASKMDKVWDDCYRGINVANGAIKHMPEVPMDQATADRLTAEAKFFRAFNYFYLVKTFGAVPFYTDPYELAENMELPRTETSTIYNQIESDLKDAMNVLPEATFAANGHRITKYVAAMTLTDVYMYQHKYAEAAETVRIVVNSNHKLTTNDDLAMNSAFNKLRSTDDLDEAIYAYEYDNQISPSNWLPTYAFDGDASSNGLFGTYAITQKVHGPNDRYLNIYESNDLRRQPNQFYHWTYTNPKTGKVWNSVGNAACCWYYYDEDALLTTGRGTKDWNVYRYAEALLDAAESIAQSTGVTAEAAGYLAQVKARANMEGKTAAEIASSLQSMGKQAFIEECWTERLRELPLEFKMWDMCVRTGMFPNISETTPGQVTYIPLVGAKNASGATIKESDLLWPLSVNEIQRNPSLTQNEGYSAK,glycan array binding signal (z-score),[1],-0.068
same,glycan array binding signal (z-score),[2],-0.071
same,glycan array binding signal (z-score),[3],-0.225
same,glycan array binding signal (z-score),[4],-0.168
same,glycan array binding signal (z-score),[5],-0.1
same,glycan array binding signal (z-score),[6],-0.095
same,glycan array binding signal (z-score),[7],-0.022
same,glycan array binding signal (z-score),[8],-0.236
same,glycan array binding signal (z-score),[9],-0.214
same,glycan array binding signal (z-score),[10],-0.134
same,glycan array binding signal (z-score),[11],-0.205
same,glycan array binding signal (z-score),[12],0.129
same,glycan array binding signal (z-score),[13],0.019
same,glycan array binding signal (z-score),[14],0.114
same,glycan array binding signal (z-score),[15],-0.12
same,glycan array binding signal (z-score),[16],2.74
same,glycan array binding signal (z-score),[17],-0.206
same,glycan array binding signal (z-score),[18],-0.201
"AAL (Agrocybe aegerita), Q6WY08 (protein) MQGVNIYNISAGTSVDLAAPVTTGDIVTFFSSALNLNAGAGNPNNTTLNLFAENGAYLLHIAFRLQENVIIFNSRQPDGPWLVEQRVSDVANQFAGIDGKAMVTVFDHGDKYQVVINEKTVIQYTKQISGLTLSLSYNATEETSIFSTVVEAVTYTGLALEHHHHHH",glycan array binding signal (z-score),[19],-0.105
same,glycan array binding signal (z-score),[20],-0.146
same,glycan array binding signal (z-score),[21],-0.119
same,glycan array binding signal (z-score),[22],-0.138
same,glycan array binding signal (z-score),[23],-0.147
same,glycan array binding signal (z-score),[24],-0.119
same,glycan array binding signal (z-score),[25],-0.138
same,glycan array binding signal (z-score),[26],-0.136
same,glycan array binding signal (z-score),[27],-0.152
same,glycan array binding signal (z-score),[28],-0.112
same,glycan array binding signal (z-score),[29],-0.123
same,glycan array binding signal (z-score),[30],7.5
same,glycan array binding signal (z-score),[31],-0.141
same,glycan array binding signal (z-score),[32],-0.135
same,glycan array binding signal (z-score),[33],6.91
same,glycan array binding signal (z-score),[34],-0.146
same,glycan array binding signal (z-score),[35],-0.149
same,glycan array binding signal (z-score),[36],-0.129
same,glycan array binding signal (z-score),[37],-0.159
same,glycan array binding signal (z-score),[38],-0.135
same,glycan array binding signal (z-score),[39],-0.162
same,glycan array binding signal (z-score),[40],-0.145
same,glycan array binding signal (z-score),[41],-0.142
same,glycan array binding signal (z-score),[42],-0.096
same,glycan array binding signal (z-score),[43],-0.099
same,glycan array binding signal (z-score),[44],-0.131
same,glycan array binding signal (z-score),[45],-0.125
same,glycan array binding signal (z-score),[46],-0.153
same,glycan array binding signal (z-score),[47],-0.163
same,glycan array binding signal (z-score),[48],9.4
